Data published in paper PMC4336329 (PLoS ONE, 2015).
The campaign covered roughly 310,000 compounds. About 2,200 (0.71%) showed an effect of 50% or more. The effect is printed as a negative number. Many of the other results were omitted from the sample, so strong results are more common in it than they were.

The molecules below were run against human ether-à-go-go-related gene (hERG) potassium channel (human, UniProt Q12809) (assay: primary screen, population patch clamp on CHO cells stably expressing hERG; higher = less effect of the substance).
human ether-à-go-go-related gene (hERG) potassium channel, sequence (Q12809 whole entry, looked up): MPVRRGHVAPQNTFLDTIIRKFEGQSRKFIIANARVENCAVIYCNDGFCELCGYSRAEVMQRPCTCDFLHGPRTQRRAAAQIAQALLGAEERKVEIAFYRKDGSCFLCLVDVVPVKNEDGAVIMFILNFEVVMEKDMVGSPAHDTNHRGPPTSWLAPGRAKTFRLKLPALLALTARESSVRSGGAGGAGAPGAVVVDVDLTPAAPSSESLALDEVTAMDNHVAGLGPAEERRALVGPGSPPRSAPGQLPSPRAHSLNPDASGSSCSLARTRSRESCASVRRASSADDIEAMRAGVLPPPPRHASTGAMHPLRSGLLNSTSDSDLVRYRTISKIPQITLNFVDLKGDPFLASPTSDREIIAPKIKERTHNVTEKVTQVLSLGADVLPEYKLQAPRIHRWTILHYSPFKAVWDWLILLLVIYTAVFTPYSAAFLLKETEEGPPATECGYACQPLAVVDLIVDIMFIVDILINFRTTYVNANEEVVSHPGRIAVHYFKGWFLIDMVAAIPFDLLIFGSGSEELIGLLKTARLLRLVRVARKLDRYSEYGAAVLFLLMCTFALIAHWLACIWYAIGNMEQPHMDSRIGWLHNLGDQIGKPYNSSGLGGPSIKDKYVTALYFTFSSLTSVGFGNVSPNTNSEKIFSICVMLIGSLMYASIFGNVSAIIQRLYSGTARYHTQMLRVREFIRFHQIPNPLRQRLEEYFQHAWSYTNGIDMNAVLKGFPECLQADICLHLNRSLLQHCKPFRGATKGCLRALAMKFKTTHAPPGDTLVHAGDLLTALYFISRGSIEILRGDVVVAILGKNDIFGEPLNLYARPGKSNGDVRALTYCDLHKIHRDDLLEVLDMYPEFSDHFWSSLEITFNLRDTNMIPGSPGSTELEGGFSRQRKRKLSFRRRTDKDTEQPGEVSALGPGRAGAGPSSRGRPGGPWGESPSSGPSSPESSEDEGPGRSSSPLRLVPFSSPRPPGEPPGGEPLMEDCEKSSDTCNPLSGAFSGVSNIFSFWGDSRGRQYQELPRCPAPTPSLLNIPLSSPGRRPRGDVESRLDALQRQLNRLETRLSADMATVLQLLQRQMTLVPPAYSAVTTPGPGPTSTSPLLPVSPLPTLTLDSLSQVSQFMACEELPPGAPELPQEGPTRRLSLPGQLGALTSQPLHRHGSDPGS

| Structure (SMILES) | hERG current change (%, negative = inhibition) at 1uM |
| --- | --- |
| Br.Cc1ccc(C2=CSC3=NCCN23)cc1 | 11.3% |
| Cc1ccc(N2C(=O)C(CN3CCCCC3)C2c2ccccc2)cc1 (stereo not drawn) | -4.6% |
| Cl.O=C(c1cccc(S(=O)(=O)N2CCCCC2)c1)N1CCN(Cc2ccccc2)CC1 | 6.64% |
| CCOC(=O)c1ccc2c(c1)n(CC)c(C)[n+]2CC.[I-] | 1.24% |
| CCN(CC)CCNC(=O)c1sc2nc(-c3ccccc3)cn2c1C | -31.8% |
| O=C(CCC(=O)c1ccc(F)cc1)OCc1nnc(-c2ccc([N+](=O)[O-])cc2)o1 | 1.72% |
| CCCn1c(N)c(C(=O)CN(C)CC(=O)Nc2cccc(F)c2)c(=O)[nH]c1=O | -73.1% |
| CCN(CC)CCCN(C(=O)c1ccco1)c1nc(-c2ccc(Cl)cc2)cs1.Cl | -25.5% |
| O=S(=O)(NC1CCCCCCC1)c1ccc(F)cc1 | 12.2% |
| CCc1cccc2c(C=C(C#N)C#N)cn(CC(=O)N3CCCC3)c12 | 2.04% |
| COc1ccc(C(=O)NC2CC2)cc1OC1CCN(C/C=C/c2ccccc2)CC1 | -84.3% |
| CC1CC(C)CN(CCCNC(=O)C2CCN(c3ncnc4c3sc3cccc(F)c34)CC2)C1 (stereo not drawn) | -14.9% |
| COc1ccc(C(=O)C2CCCN(Cc3cccn3-c3ccccn3)C2)c(OC)c1 (stereo not drawn) | -82.9% |
| CCN1CCN(c2ccc(S(=O)(=O)N3CCOCC3)cc2NC(=O)/C=C/c2ccc([N+](=O)[O-])cc2)CC1 | -50.5% |
| CC(C)OC(=O)COc1cc(O)c2c(=O)cc(-c3ccccc3)oc2c1 | 10.8% |
| CCOC(=O)C1(CCc2ccccc2)CCN(C2CCSCC2)CC1 | -80.7% |
| COc1cc2c(cc1OC)C1Cc3ccc(OC)c(OC)c3C[N+]1([O-])CC2 (stereo not drawn) | 14.1% |
| COc1ccccc1N1CCN(C(=O)CSc2nnc3c4ccccc4nc(Cc4ccccc4)n23)CC1 | -1.26% |
| COC(=O)c1ccc(CN2CCC(n3nccc3NC(=O)C3CCCC3)CC2)cc1 | -26.7% |
| CC(=O)c1ccc(-n2c(-c3cc(-c4ccsc4)n[nH]3)n[nH]c2=S)cc1 | 7.9% |
| O=C(Nc1ccc(F)cc1F)N1CCN(C/C=C/c2ccccc2)CC1 | -15.3% |
| Cc1ccc(C(=O)N/C(=C\c2ccccc2)C(=O)NCCN2CCOCC2)cc1 | -38.7% |

| Structure (SMILES) | hERG current change (%, negative = inhibition) at 1uM |
| --- | --- |
| COc1cc(C(=O)NC2CCN(Cc3nnnn3Cc3ccc(F)cc3)CC2)cc(OC)c1OC | 3.89% |
| CC(Nc1nc(N2CCOCC2)nc2ccccc12)c1ccccc1 (stereo not drawn) | -52.7% |
| COc1ccc(CN2CCC(Oc3ccc(C(=O)NCc4ccccn4)cc3)CC2)c(F)c1 | 7.46% |
| CCN1CCN(c2cc(C)c3cc(NC(=S)N(C)Cc4ccccc4)ccc3n2)CC1 | -56.7% |
| COc1ccc(/C=N/NC(=O)c2ccccc2F)cc1CN1CCN(c2ccc(F)cc2)CC1 | -64.4% |
| CC1=[N+]([O-])C2(N)CCc3nonc3C2(O)C1 (stereo not drawn) | 6.29% |
| Cc1ccnc(NS(=O)(=O)c2cccs2)c1 | 12.9% |
| CC(=O)Nc1ccc(CN(C)CC2CCCN(CCc3cccc(C(F)(F)F)c3)C2)cc1 (stereo not drawn) | -18.4% |
| COc1cc2c(cc1OC)C(NC(=O)c1ccc(C)cc1)CC2=O (stereo not drawn) | 7.58% |
| CCCCCCCCCCOC(=O)Cn1c(COc2ccc(OC)cc2)[n+](C)c2ccccc21.[Cl-] | -70.9% |
| CCCOC(=O)c1ccc(NC(=O)CN(C)Cc2cccs2)cc1 | 11.8% |
| CCOCCCn1c(=NC(C)=O)c(C#N)cc2c(=O)n3cccc(C)c3nc21 | -7.46% |
| CCCCN(CC)CCCNC(=O)c1cn(-c2ccc(OC)cc2)c(=O)c2ccccc12 | -7.85% |
| CCn1c(/C=C/N(C(C)=O)c2ccccc2)[n+](CCCS(=O)(=O)[O-])c2cc(Cl)c(Cl)cc21 | 10.6% |
| C#CCOCCOCCOCCNc1nc(N2CCN(C(=O)[C@H](CCC(=O)O)n3cc(C(N)Cc4ccc(O)cc4)nn3)CC2)nc(N2CCN(C(=O)[C@H](CCC(=O)O)n3cc(C(N)Cc4ccc(O)cc4)nn3)CC2)n1.Cl (stereo partly drawn) | 12.3% |
| Cc1nn(CC(=O)OCC(=O)Nc2ccccc2[N+](=O)[O-])c(C)c1[N+](=O)[O-] | 7.87% |
| Cc1ccc(-n2c(SCC(=O)N/N=C/c3ccc(C)s3)nnc2-c2ccccc2)cc1 | 7.01% |
| C[C@@H](CN1CCC(Cc2ccccc2)CC1)[C@@H](O)c1ccc(O)cc1.Cl | -60.5% |
| COc1ccc(C(=O)NC2CCCCCC2)cc1OC1CCN(C(C)=O)CC1 | 7.33% |
| Cc1ccc(CN2CCN(Cc3cccc4nccnc34)CC2CCO)cc1 (stereo not drawn) | -53.3% |
| COc1ccc(/C(N)=N/OC(=O)CCc2ccccc2)cc1 | 4.26% |
| CCOCCCN(C)C1CCN(C(=O)c2oc3ccccc3c2NC(=O)Cc2ccc(F)cc2)CC1 | -85.2% |

| Structure (SMILES) | hERG current change (%, negative = inhibition) at 1uM |
| --- | --- |
| Cc1ccc(CCNC(=O)c2ccc3nc4ccccc4c(=O)n3c2)cc1 | 14.3% |
| CCN1CCCC1CNc1ncnc2c1[nH]c1ccc(Cl)cc12 (stereo not drawn) | -85.5% |
| CCOC(=O)C1(Cc2ccccc2)CCN(Cc2cccc(OC)c2O)CC1 | -31% |
| c1csc(-c2nnc(NC3CCCCC3)c3ccccc23)c1 | -40.8% |
| CSCC[C@H](NC(=O)c1ccc(Cl)c(S(=O)(=O)N2CCCC2)c1)c1nc2ccccc2[nH]1 | -1.71% |
| O=C(NCCc1ccccc1)c1ccc(Cl)nc1 | 18% |
| COc1ccc(C=C2c3ccccc3C(=O)c3ccccc32)c(OC)c1 | 7.49% |
| CCC(CC)c1nnc(NC(=O)c2cccc(S(=O)(=O)N3CCc4ccccc43)c2)s1 | 13.3% |
| COc1ccc(CN(C)CC2CCCN(CCc3ccc(F)cc3)C2)cc1OC (stereo not drawn) | -8.47% |
| Cc1cccc(C)c1NC(=O)CNC(=O)c1ccc(N2CCCC2)c([N+](=O)[O-])c1 | -2.53% |
| CSc1ccc(/C=C(\NC(=O)c2ccccc2)C(=O)NCCN2CCOCC2)cc1 | -44.3% |
| O=C(Nc1ccc(F)cc1)C1CC2CCC1C2 (stereo not drawn) | 12.7% |
| COc1ccc(OC)c(N2C(=O)CC(Cc3cc(C)cc(C)c3)C2=O)c1 (stereo not drawn) | 5.71% |
| COCCCn1c(=N)c(C(=O)NC2CCCCC2)cc2c(=O)n3ccccc3nc21 | -81.6% |
| CC1=C(C)C(=O)N(c2ccccn2)C1=O | 11.4% |
| O=C(c1ccccc1Br)N1CCCC(c2nc(-c3cccs3)no2)C1 (stereo not drawn) | 13.2% |
| COCCN(CC1CCCN(C2Cc3ccccc3C2)C1)C(=O)CCC(N)=O (stereo not drawn) | -70.8% |
| Cc1ccc(-c2nc(CS(=O)CC(=O)N3CCC4(CC3)OCCO4)c(C)o2)cc1 (stereo not drawn) | -3.05% |
| Cc1cc2oc(=O)cc(CN3CCC(C)CC3)c2cc1C | 12.8% |
| CC1Cc2cc(/C(O)=C3\C(=O)C(=O)N(Cc4ccncc4)C3c3ccccc3F)ccc2O1 (stereo not drawn) | 17.9% |
| COc1cccc(N2CCc3c(C)nc4ccc(Cl)cc4c32)c1 | -48.5% |
| CCC(=O)c1ccc(OCC(O)Cn2nc(C)cc2C)cc1 (stereo not drawn) | 7.89% |

| Structure (SMILES) | hERG current change (%, negative = inhibition) at 1uM |
| --- | --- |
| O=C(Nc1ccnn1C1CCN(Cc2ccccc2F)CC1)C1CCCC1 | -6.15% |
| Cn1cc(S(=O)(=O)N2CCC(C(N)=O)CC2)c(=O)n(C)c1=O | 11% |
| CCOC(=O)N1CCC(NC(=O)c2cc(-c3ccc(F)cc3)[nH]c2C)CC1 | 11.6% |
| COc1cc(OC)cc(C(=O)N[C@H](C(=O)OCC(=O)NC(=O)c2cccn2C)C(C)C)c1 | 6.95% |
| CCn1cc(-c2nnnn2-c2ccc(Cl)cc2)c(=O)c2ccccc21 | -16.3% |
| CCOC(=O)N1CCc2c(sc(NC(=O)CN3CCOCC3)c2C(=O)Nc2ccccc2)C1 | -31.9% |
| CCOC(=O)C(O)(CC(=O)Nc1ccc(Cl)cc1Cl)C(F)(F)F (stereo not drawn) | 6.91% |
| CC1CCC(C(C)C)C(OC(=O)Cn2c(-c3ccc(Cl)cc3)[n+](C)c3ccccc32)C1.[Cl-] (stereo not drawn) | -58% |
| O=C(Nc1ccc(N2CCN(C(=O)c3cccs3)CC2)cc1)c1ccc([N+](=O)[O-])o1 | -15.8% |
| OCC1(Cc2ccccc2)CCCN(C2CCCC2)C1 (stereo not drawn) | -3.43% |
| O=C(C1CCCN(S(=O)(=O)c2cccc3cccnc23)C1)N1CCN(c2ccccc2F)CC1 (stereo not drawn) | -27.5% |
| COCCNC(=O)c1cc2c(=O)n3cccc(C)c3nc2n1C | 22.6% |
| CCCCCCCN1C2=NCCCN2c2ccccc21.Cl | -21.6% |
| Cn1c(=O)c2c(nc(N3CCOCC3)n2C)n(C)c1=O | -1.83% |
| CC(=O)NCCC(=O)Nc1nc2ccc(Oc3ccccc3)cc2s1 | 2.19% |
| CCn1cc(CNC(=O)c2ccc3nc(Cc4ccccc4F)oc3c2)cn1 | 11.3% |
| CC1(C)C([N+](=O)[O-])C(c2ccc(O)cc2)NC(c2ccc(O)cc2)C1[N+](=O)[O-] (stereo not drawn) | 10.3% |
| Cl.O=S(=O)(c1ccccc1)N(CC(O)CN1CCCCC1)c1ccccc1 (stereo not drawn) | -21% |
| O=C(CN1C(=O)C2CC=CCC2C1=O)N1CCN(c2ccc([N+](=O)[O-])cc2)CC1 (stereo not drawn) | -64.2% |
| Cn1cccc1C(=O)NCC(c1ccc(F)cc1)N1CCOCC1 (stereo not drawn) | 5.02% |
| CC(C)(C)OC(=O)N/N=C\c1ccc(OC(=O)c2cccs2)cc1 | 9.49% |
